# Compound activity: PubChem, National Center for Advancing Translational Sciences (NCATS)
# ELG1 repair inh = blocks ELG1-dependent DNA repair in HEK293T cells; HEK293T ELG1-luciferase reporter, luminescence, 16 h; DNA damage induced by 5-fluorouridine; Potency, µM (highest dose often 46.1 µM), without a hit: top-dose activity change, negative = inhibition, hits mostly inhibitors; 2.3% of 330,000 active; AID 504467; also: potency is read from the fitted curve at half-maximal effect; nearly all actives have a fitted effect of over 55% in size
#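 5-Fluorouridine DNA damage + compound/DMSO, 2,000 cells/well, 16 h, 37 °C/5% CO2. ONE-Glo, 30 min RT, luminescence. Readout = decrease in reporter signal.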
# DT40 TDP1 CPT = DT40-hTDP1 cell growth loss with CPT | Potency, µM (top dose mostly 46.2 µM), without a hit: at the top dose activity change, negative = growth inhibition, hits mostly inhibitors | 12% of 420,000 active | chicken DT40 Tdp1-/-;hTDP1 cells + 20 nM CPT, ATP luminescence, 48 h; also: potency is read from the fitted curve at half-maximal effect; nearly all actives have a fitted effect of over 55% in size
#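 Chicken DT40 Tdp1-/- cells stably complemented with human TDP1 were seeded at 400 cells/well in medium containing 20 nM camptothecin, exposed to pin-transferred compounds, and grown at 37 °C for at least 48 hr. Viability was read as ATP luminescence.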
# IL1B secr inh = blocks inflammasome-driven IL-1 beta release | activity change, % at 57.5 µM | 4.7% of 360,000 active | AID 743279 | THP-1 LPS/ATP IL-1B secretion, AlphaLISA, 16 h; hits give low values; in the data active = activity change below about -50%; inconclusive = mostly about -30% to -49%
#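 THP-1 cells pretreated 1 hr with compounds (up to 57.5 uM final), then stimulated with LPS (250 ng/mL final) plus ATP (1.25 mM final); secreted IL-1B measured by AlphaLISA after 16 hr, decreased signal indicating inhibition.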
# HT1080 IDH1KD tx = toxicity to HT-1080 IDH1 knockdown cells (counter line). AID 686971. Potency, µM (highest dose often 46.1 µM), inactives show top-dose activity, negative = toxicity, most hits filed as cytotoxic. HT-1080 IDH1 knockdown viability, ATP luminescence, 48 h. 2% of 360,000 active;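 also: potency is read from the fitted curve at half-maximal effect; 0% = DMSO wells and -100% = cell-free medium wells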
#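 Using the IDH1-knockdown HT-1080 line run in the same batch and compound series as the NT line, viability after 48 h at 37 °C was determined by CellTiter-Glo luminescence and expressed as % activity.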
# DT40 TDP1 no CPT = qHTS for Inhibitors of human tyrosyl-DNA phosphodiesterase 1 (TDP1): qHTS in cells in absence of CPT | DT40 Tdp1-/- hTDP1 cells, no CPT, ATP luminescence, 48 h | Potency, µM (series often up to 46.2 µM), for inactives: at the highest dose activity change, negative = growth inhibition, actives largely listed as inhibitors | 15% of 420,000 active; also: potency is read from the fitted curve at half-maximal effect; nearly all actives have a fitted effect of over 55% in size
#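 Seeded 400 DT40-hTDP1 cells/well (vehicle DMSO, no 20 nM CPT); pinned compounds; ≥48 hr at 37 °C; CellTiter-Glo luminescence as viability measure.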
# HT1080NT lethal = kills 2HG-producing HT-1080-NT fibrosarcoma cells; HT-1080-NT fibrosarcoma viability, CellTiter-Glo ATP luminescence, 48 h; Potency, µM (series often up to 46.1 µM), for the others: top-dose activity, negative = less viability, most hits filed as cytotoxic; 1.6% of 360,000 active;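 also: NT is the 2HG producing partner of a matched IDH1 knockdown line; potency is read from the fitted curve at half-maximal effect; 0% = DMSO-treated cells and -100% = media-only wells without cells; nearly all actives have a fitted effect of over 55% in size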
#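 Luminescent CellTiter-Glo readout after 48 hours of compound exposure at 37 degrees C defined viability of HT-1080-NT cells. Activity was normalized to DMSO wells and cell-free media wells; concentration-response curves were fitted and assigned curve classes.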
# An asterisk follows results filed as active; ? = inconclusive; . = not tested or not shown; [ ] = another dose, or the depositor's remark. This is a sample that favours compounds with a hit; in the whole collection about 19% have one here. Unless noted, calls follow the shape of the dose curve; as a rule, active = well fitted curve in the direction sought with a large enough effect; inconclusive = small, poorly fitted or top-dose-only effect, or another doubt; inactive = no such curve, though single readings can be large; an effect the other way counts as inactive or inconclusive. Unless noted, % is scaled to controls: 0 for no effect and ±100 for the full control effect.
SMILES,ELG1 repair inh,DT40 TDP1 CPT,IL1B secr inh,HT1080 IDH1KD tx,DT40 TDP1 no CPT,HT1080NT lethal
O=C(NCc1ccccc1Cl)C1=CC=CN2CCS(=O)(=O)N=C12,?,-7%,11,-3%,20%,-2%
COc1ccc(S(=O)(=O)N2CCCCC2)cc1NC(=O)C1CC1,0%,0%,0,3%,-2%,4%[9.24 µM]
CCOc1ccc(N2C(=O)C(c3ccccc3)=C(c3nc4ccccc4s3)C2NC(C)=O)cc1 (stereo not given),?,?,-19,-8%,16µM*,2%
COc1ccc(/C=C/C(=O)Oc2cccc(/C=N/NC(=O)COc3c(C)cccc3C)c2)cc1,?,21µM*,1,-21%,15µM*,-20%
CCc1ccc(NC(=O)c2cc(Br)ccc2Br)cc1,12%,.,.,.,.,.
COc1ccc(C(=O)Nc2ccc(C(=O)O)cc2NC(=O)c2ccc(OC)cc2)cc1,?,-2%,0,0%,-5%,-6%
O=C(Nc1cccc(F)c1)N1CCC2(CC1)CCN(C(=O)c1cnccn1)CC2,.,11%,.,.,-24%,.
Cc1cc(C)c2[nH]c(C(=O)Nc3ccc(F)cc3Br)cc2c1,18%,10%,31,-2%,-4%,0%
Cc1ccc(-c2nnc(N3CCN(c4ccccn4)CC3)c3ccccc23)cc1,16µM*,?,-89*,?,?,-28%
Cc1ccccc1NC1=C(C(=O)c2ccccc2)N(C)S(=O)(=O)c2ccccc21,19%,-29%,-7,-11%,?,-13%
COc1ccc(NS(=O)(=O)c2ccc(Cl)c(NC(=O)c3ccccc3F)c2)cc1,?,?,-7,-2%,?,-11%
O=C1CCC(OCc2ccccc2)CCN1[C@H](CSc1ccccc1)Cc1ccccc1 (stereo not given in full),.,?,-5,?,16µM*,?
CCC(=O)Nc1ccc(SC#N)cc1C,-20%,6.5µM*,-101*,7.9µM*,5µM*,?
CCOC(=O)C1CCN(C(=O)Cn2nc(CC)n3c(cc4occc43)c2=O)CC1,.,?,.,.,-23%,.
CCc1ccc2occ(CC(=O)Nc3ccccc3C(F)(F)F)c2c1,.,-14%,.,.,-21%,.
O=C(Nc1cccc(S(=O)(=O)Nc2ccc(Cl)cc2)c1)c1ccc[n+]([O-])c1,0%,-4%,9,-3%,-14%,-4%
COCCNC(=S)N1CCc2cc(OC)c(OC)cc2C1COc1ccc(C(C)C)cc1 (stereo not given),9.2µM*,?,?,-28%,?,-10%
CCc1ccc(-n2c(SCc3c(C)noc3C)nnc2-c2ccncc2)cc1,-9%,21µM*,-4,-5%,?,-2%
COc1ccc(C(N)=O)cc1NC(=O)CC(O)(C(F)(F)F)C(F)(F)F,-16%,15µM*,?,0%[9.24 µM],?,2%
CC1(C)Cc2c(c(-c3ccco3)nc3sc4c(NCCO)ncnc4c23)CO1,?,23µM*,4,-3%,9.2µM*,-5%
CN(C)c1cc[n+](CC(=O)Nc2ccc(Cl)cc2)cc1,?,6.5µM*,-51*,?,3.3µM*,6.5µM*
C[C@H](C[C@H](O)[C@H]1OC1(C)C)C1=C2C[C@H](O)C3[C@@]4(C)CCC(=O)C(C)(C)C4CC[C@]3(C)[C@@]2(C)CC1 (stereo not given in full),-17%,7.3µM*,-7,?,15µM*,?
Cc1nnc(NC(=O)C2CCN(S(=O)(=O)c3ccc(F)c(Cl)c3)CC2)o1,1%,-2%,7,-12%,7%,-3%
CCOC(=O)c1cccc(-n2c(-c3ccc(OC)cc3)nc3nc4ccccc4nc32)c1,10µM*,.,.,.,.,.
Oc1ccccc1C=NCCN1CCN(CCN=Cc2ccccc2O)C1c1ccccc1O (stereo not given),.,?,18,-2%,?,0%
SMILES,ELG1 repair inh,DT40 TDP1 CPT,IL1B secr inh,HT1080 IDH1KD tx,DT40 TDP1 no CPT,HT1080NT lethal
CCOc1ccccc1C1CC(=O)Nc2cc(OC)c(OC)cc21 (stereo not given),-6%,?,46,-18%,?,-2%
CCCCSCCCNC(=O)CS(=O)Cc1nc(-c2cccc(C)c2)oc1C (stereo not given),16µM*,-21%,4,-8%,-28%,-6%
CN1c2ccccc2Sc2cc(N)ccc21,-9%,-23%,-20,-18%,16µM*,?
COC(=O)c1ccccc1NC(=O)CCS(=O)(=O)c1nc(-c2ccc3c(c2)OCO3)cc(C(F)(F)F)n1,.,2.9µM*,.,.,3.3µM*,.
CCCCn1c(NCc2cc(Br)ccc2O)nc2ccccc21,.,15µM*,.,.,15µM*,.
Cc1onc(-c2ccccc2)c1C(=O)N1CCN(c2ccccc2F)CC1,-5%,?,18,-9%,?,-4%
CCn1cc(C(=O)NCc2ccc(F)cc2)c(=O)c2cc(S(=O)(=O)N(C)C)ccc21,.,-25%,.,.,?,.
COc1ccccc1C(c1nnnn1Cc1ccccc1)N1CCN(c2nc3ccccc3s2)CC1 (stereo not given),?,?,-7,-2%,?,0%
OCCN(Cc1ccccc1)c1ncnc2sccc12,-13%,?,26,-18%,13µM*,-14%
O=C(c1ccc2c(c1)N(Cc1ccccc1F)C(=O)c1ccccc1S2(=O)=O)N1CCCCC1,.,?,.,.,16µM*,.
Cc1c(C(=O)N2CCOCC2)[nH]c2c1C(=O)CC(c1ccccc1Cl)C2 (stereo not given),-8%,3.3µM*,-17,4µM*,4.1µM*,5µM*
CCCC(=O)Nc1ccc2c(c1)C(=O)N(C)C[C@@H](OC)[C@H](C)CN(Cc1ccc(-c3ccccn3)cc1)[C@@H](C)CO2,.,?,?,-6%,23µM*,-22%
Cc1ccc(-n2nc3c([n+]2[O-])CCc2c-3no[n+]2[O-])cc1,?,?,-78*,30%,16µM*,23%
O=C(O)c1cccc(N=C2NC(=O)C(CO)(CO)S2)c1,-1%,-1%,1,22%,-5%,17%
Cc1ccc(NN2C(=O)C=C(c3ccc(Cl)cc3)C2=O)cc1,?,5.8µM*,-103*,?,4.1µM*,?
